Hits are enriched below; roughly 3.7% of the tested compounds scored in any of these assays.
TbPYK inhibitor: T. brucei pyruvate kinase inhibition. Potency, µM (highest dose often 76.8 µM), actives largely listed as inhibitors. AID 624173. TbPYK enzyme, Kinase-Glo Plus ATP luminescence, 45 min. Q57TT1. 410,000 tested, 0.12% active; further: nearly all actives have a fitted effect of over 50% in size
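TbPYK + substrate in 50 mM TEA pH 7.2, 100 mM KCl, 10 mM MgCl2, 0.05% BSA, 0.01% Tween-20; cpd pinned; ADP 130 uM final; 45 min RT; Kinase-Glo Plus 10 min; luminescence endpoint.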
FMDV inh: antivirals against foot and mouth disease virus; FMDV antiviral cell-based qHTS; Potency, µM (titrated, usually from 57.9 µM), hits mostly inhibitors; 410,000 tested, 1.2% active; calls by dose curve; tested in HEK293T cells; further: read-out not given here; nearly all actives have a fitted effect of over 45% in size
Sm TGR inh: S. mansoni TGR enzyme inhibition. AID 485364. Q962Y6. Potency, µM (top dose mostly 114 µM), actives largely listed as inhibitors. 360,000 tested, 3% active. purified TGR, DTNB reduction, TNB absorbance 405 nm; further: nearly all actives have a fitted effect of over 60% in size
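First, TGR (20 nM dispensed) and NADPH were mixed with compound. Second, a 15 min room-temperature incubation followed. Third, further NADPH and then DTNB were added to start the reaction. Finally, TNB absorbance was monitored kinetically.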
RE007 growth inh: less growth of the S. pombe RE007 Vpr strain; Potency, µM (top dose mostly 92.2 µM), most hits filed as inhibitors; 360,000 tested, 0.21% active; S. pombe RE007 Vpr strain, BacTiter-Glo ATP luminescence, 24 h; AID 651644; active means well fitted falling curve with a large enough effect; inconclusive means small, poorly fitted or top-dose-only effect; inactive means no such curve, though single readings can be large or run the other way; further: nearly all actives have a fitted effect of over 50% in size
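Fission yeast RE007 carrying one integrated HIV-1 vpr copy, seeded at OD 0.01 in PMG+AL medium with 23 nL pinned compound. Grown 24 h at 30 degrees; viability read by BacTiter-Glo luminescence after 5 min.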
Numbers stand for hits; n = inactive; u = inconclusive; x = no result given; ! = not active in a repeat; [ ] = dose if it differs, or a comment. Unless noted, the call rests on the fitted dose curve; in most records, active means well fitted curve in the direction sought with a large enough effect; inconclusive means small, poorly fitted or top-dose-only effect, or another doubt; inactive means no such curve, though single readings can be large; an effect the other way counts as inactive or inconclusive.

SMILES	TbPYK inhibitor	FMDV inh	Sm TGR inh	RE007 growth inh
COc1cccc(N2CCN(C(=O)c3cc4c(=O)n(Cc5ccco5)ccc4nc3C)CC2)c1	n	n	10µM	x
COc1ccc2[nH]c(=O)c(CN(Cc3ccco3)Cc3nnnn3Cc3ccccc3)cc2c1	n	n	35µM	n
O=C1OC(Nc2ccc(F)c([N+](=O)[O-])c2)c2ccccc21 (centres undefined)	n	n	n	n
Cc1nc([N+](=O)[O-])c(SCC(O)CCl)n1Cc1ccc(Cl)cc1 (centres undefined)	n	n	x	n
COc1ccc(CCNC(=O)Cn2nnc(-c3ccc(C(F)(F)F)cc3)n2)cc1OC	n	n	n	x
N#C/C(=C1/SCC(c2ccccc2Cl)S1)n1ccnc1 (centres undefined)	n	x	x	x
CCN(CC)c1nc2cc(OC)ccc2cc1C#N	n	u	35.5µM	x
Nc1ccc(N(CCO)CCO)cc1	n	n	7.1µM	n
COc1ccccc1-c1cncnc1Nc1ccccc1	x	n	x	x
O=c1cc(-c2ccccc2)nc(SCc2nc(-c3ccccc3Cl)no2)[nH]1	n[15.4 µM]	n	n	x
C=CCc1ccc(OCc2ccc(C(=O)O)o2)c(OC)c1	n	14µM	u	n
CCCc1nc2ccccc2n2c(-c3cccc(C)c3)c3c(=O)n(C)c(=O)n(C)c3c12	n	u	n	x
Cc1cc(-c2nc(C)c(-c3nnc(SCC(=O)Nc4cc(Cl)cc(Cl)c4)n3C)s2)no1	n	u	n	n
O=c1[nH]c(Nc2ccc(F)cc2)cc2ccccc12	n	n	35µM	n
Cc1nn(CCc2n[nH]c(=S)n2C)c(C)c1Br	u	n	n	n
COc1ccc(-c2cn(-c3ccccc3)nc2CO)cc1	n	n	n	n
COc1ccc(-c2ccc(CCC(=O)O)n2-c2ccccc2OC)cc1	n	n	11µM	n
CC1=C(C(=O)O)N2C(=O)C(NC(=O)CCCC(=O)O)C2SC1 (centres undefined)	n	n	n	u
O=C1OC(Nc2nc3ccccc3s2)c2ccccc21 (centres undefined)	n	n	n	n
O=C1C2C3C=CC(O3)C2C(=O)N1CC(O)c1ccccc1 (centres undefined)	n	n	11µM	n
COc1cc(OC)c(NC(=O)c2sc3nc4n(c(=O)c3c2C)CCCC4)cc1Cl	n	n	50µM	x
CC(=C\c1ccccc1)/C=C1/SC(=S)N(CCCC(=O)O)C1=O	n	u	n	n
CC(=O)Nc1ccc(S(=O)(=O)N2CCN=C2SCc2ccc([N+](=O)[O-])cc2)cc1	n	22µM	n	n
CN(C)[C@@H]1C(=O)C(C(=O)NCN2CCCC2)=C(O)[C@@]2(O)C(=O)C3=C(O)c4c(O)cccc4[C@@](C)(O)C3CC12 (some centres undefined)	x	x	7.9µM	x
CCNC(=O)c1c(NC(=O)c2nc(S(=O)(=O)CC)ncc2Cl)sc2c1CCCC2	n	u	n	x
SMILES	TbPYK inhibitor	FMDV inh	Sm TGR inh	RE007 growth inh
NC(=O)C[C@@H](N)C(=O)O	n	n	x	x
COc1ccc(-c2c3c(=O)n(C)c(=O)n(C)c3c3n2-c2ccccc2NC3c2ccc(O)cc2O)cc1 (centres undefined)	n	u	n	x
COc1cc(N2CCC(O)CC2)ccc1Nc1nnc(Cl)c(Nc2ccccc2S(C)(=O)=O)n1	n	20µM	x	n
Clc1ccc(-c2cn3nc4c(nc3n2)CCCC4)cc1	n	11.2µM	u	n
CCOc1ccc(-n2c(SC(C)C(=O)OC)nc3c([nH]c4ccccc43)c2=O)cc1 (centres undefined)	n	n	n	x
COc1ccccc1-c1ccc(/C=C2\C=CC(=O)O2)o1	n	n	14µM	n
CCOP(=O)(Cc1ccc(C(C)(C)CC(C)=O)o1)OCC	n	n	15.8µM	n
CCOc1ccccc1CNC(=O)c1cc2c(=O)n(Cc3ccco3)ccc2nc1C	n	n	u	x
COC(=O)c1ccc(NC(=O)NCCn2nnc3cc(S(=O)(=O)N(C)C)ccc32)cc1	n	n	n	x
COCCCn1c(N)c(C(=O)NCc2ccco2)c2nc3ccccc3nc21	n	n	7.1µM	n
Cc1csc(=Nc2c(C)n(C)n(-c3ccccc3)c2=O)n1Cc1ccccc1	n	n	n	n
CCOc1ccc2[nH]c(=O)c(CN(Cc3ccco3)Cc3nnnn3Cc3ccccc3)cc2c1	n	n	22µM	n
COc1ccc(C(NC(=O)/C=C/c2ccco2)c2ccc(OC)c(OC)c2)cc1 (centres undefined)	n	n	25µM	n
Cc1ccc(C)c(N2CCN(C(=O)c3cc4c(=O)n(Cc5ccco5)ccc4nc3C)CC2)c1	n	u	39.8µM	x
CC(C)N(Cc1ccccc1)C(=O)CN1C(=O)CSc2ccc(S(=O)(=O)N3CCCC3)cc21	n	n	n	x
O=c1c2ccccc2nc2n1CCS2	n	n	n	n
Cc1cccc(CS(=O)(=O)c2ncc(Cl)c(C(=O)Nc3nnc(C(C)C)s3)n2)c1	n	8.9µM	40µM	n
O=C(c1ccc(Cl)cc1)N1CCCCC1CCN1CCOCC1 (centres undefined)	n	n	n	x
CSc1ccc(C(=O)N2CCc3c(cnc(C)c3CNC(=O)c3cncs3)C2)cc1	x	n	x	x
Cn1c(=O)c2nc(SCC(=O)Nc3ccc(Cl)c(Cl)c3)n(C)c2n(C)c1=O	n	n	n	x
Cc1ccc(-c2cc(C(=O)Nc3cccnc3)c3ccccc3n2)o1	u	x	n[11.4 µM]	n
O=C(c1nc(-c2ccc(Cl)cc2)n2c1CCCCC2)N1CCN(c2ccccc2F)CC1	n	n	n	x
CCOC(=O)c1cc2c(=O)n3ccccc3nc2n(Cc2ccco2)c1=NC(=O)c1ccccc1OC	n	n	5.62µM	n
O=S(=O)(c1cccnc1)N1CCn2cccc2C1c1ccccc1F (centres undefined)	n	n	32µM	n
O=C(NCCc1ccccc1)c1cc(-c2ccccc2)nc2n[nH]c(-c3ccccc3)c12	n	n	n	x
SMILES	TbPYK inhibitor	FMDV inh	Sm TGR inh	RE007 growth inh
CC(/C=C1\SC(=O)N(CCCC(=O)O)C1=O)=C\c1ccccc1	n	0.891µM	n	n
CN(C)[C@H]1C(=O)C(C(=O)NCN2CCCC2)=C(O)[C@]2(O)C(=O)C3=C(O)c4c(O)cccc4[C@](C)(O)[C@H]3C[C@H]12	n	x	x	x
Cc1nc2ccn(Cc3ccco3)c(=O)c2cc1C(=O)NCc1ccccc1	n	n	n	x
COc1cccc(C(=O)C(C#N)=C(SC)SC)c1	n	28µM	13µM	n
Cc1cccc(C(=O)Nc2nnc(S(=O)(=O)N(C)Cc3ccco3)s2)c1	n	n	7.9µM!	n
N#Cc1ccc(NC(=O)Nc2ccccc2Br)c2n[nH]nc12	n	x	x	x
CCOC(=O)c1cc(-c2ccccc2)n(CCC(=O)NCCc2ccc(C)cc2)c1C	n	n	n	x

Screening data: PubChem BioAssay, National Center for Advancing Translational Sciences (NCATS)
